In PubChem BioAssay (NCATS):
Records with an inconclusive call do not appear. Activity calls are given as the source filed them. The call rests on the fitted dose curve; in most records, active means well fitted inhibition curve with a large enough effect; inconclusive means small, poorly fitted or top-dose-only effect; inactive means flat fitted curve, though single readings scatter.

Tests used:
Experiment in all cases: qHTS profiling for inhibitors of Plasmodium falciparum proliferation (AID 504749); further: nearly all actives have a fitted effect of over 60% in size
Conditions in all cases: P. falciparum in erythrocytes, SYBR Green DNA, 72 h; series mostly up to 12.8 µM
CP252 = tested on: CP252
Outline: (§1)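 P. falciparum-infected erythrocytes (0.3% parasitemia, 2.5% hematocrit) incubated with compound 72 h at 37 C, 5% CO2. Parasite DNA detected by SYBR Green after lysis, overnight at room temperature; normalised to 0.29 uM artemisinin and DMSO.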

CP256 = tested on: CP256
Outline: as §1

CP260 = tested on: CP260
Outline: as §1

CP262 = tested on: CP262
Outline: as §1

CP265 = tested on: CP265
Outline: as §1

CP266 = tested on: CP266
Outline: as §1

CP268 = tested on: CP268
Outline: as §1

CP269 = tested on: CP269
Outline: as §1

CP286 = tested on: CP286
Outline: as §1

CP291 = tested on: CP291
Outline: as §1

CP297 = tested on: CP297
Outline: as §1

CP305 = tested on: CP305
Outline: as §1

CP315 = tested on: CP315
Outline: as §1

CP325 = tested on: CP325
Outline: as §1

CP329 = tested on: CP329
Outline: as §1

CP335 = tested on: CP335
Outline: as §1

DFO2036 = tested on: DFO2036
Outline: as §1

DIV14 = tested on: DIV14
Outline: as §1

DIV17 = tested on: DIV17
Outline: as §1

DIV30 = tested on: DIV30
Outline: as §1

Dd2 = tested on: Dd2
Outline: as §1

ECU = tested on: ECU
Outline: as §1

FAB9 = tested on: FAB9
Outline: as §1

GB4 = tested on: GB4
Outline: as §1

HB3 = tested on: HB3
Outline: as §1

ICS = tested on: ICS
Outline: as §1

JCK = tested on: JCK
Outline: as §1

N140 = tested on: N140
Outline: as §1

P93_24 = tested on: P93_24
Outline: as §1

P94_40 = tested on: P94_40
Outline: as §1

PAD = tested on: PAD
Outline: as §1

PC15 = tested on: PC15
Outline: as §1

PC26 = tested on: PC26
Outline: as §1

PC49 = tested on: PC49
Outline: as §1

SC27B = tested on: SC27B
Outline: as §1

TAB109 = tested on: TAB109
Outline: as §1

TAB113 = tested on: TAB113
Outline: as §1

TAB165 = tested on: TAB165
Outline: as §1

W2 = tested on: W2
Outline: as §1

Measured: Potency

O=C(O)[C@@H]1CCCN1
inactive: all assays above
